Data: PubChem BioAssay (Tox21)
Inconclusive results are not listed. The source made the active and inactive calls. Unless noted, calls follow the shape of the full dose curve.

Key:
[1] = Nuclear factor erythroid 2-related factor 2/antioxidant responsive element (Nrf2/ARE) small molecule agonists: qHTS cell viability counter screen in human keratinocytes (AID 1919968; active = well fitted curve in the direction sought with a large enough effect in the repeat runs; an effect the other way counts as inactive or inconclusive; also: nearly all actives have a fitted effect of over 55% in size)
Outline: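 In human HaCaT keratinocytes stably expressing an ARE-driven luciferase, compound exposure lasted 23 h at 37 C under 5% CO2. Viable cells are quantified with a protease-based fluorogenic reagent (CellTiter-Fluor) read 1 h after addition.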

[2] = Nuclear factor erythroid 2-related factor 2/antioxidant responsive element (Nrf2/ARE) small molecule agonists: luciferase reporter gene qHTS assay in human keratinocytes (AID 1919969); also: nearly all actives have a fitted effect of over 35% in size
[3] = target: Gonadotropin-releasing hormone receptor (Homo sapiens) (UniProt P30968); test: Human gonadotropin-releasing hormone receptor (GnRHR) small molecule agonists, calcium flux assay in GnRHR-HEK293 cells (AID 1920063); also: nearly all actives have a fitted effect of over 35% in size
Gonadotropin-releasing hormone receptor (Homo sapiens), sequence (P30968 whole entry, looked up): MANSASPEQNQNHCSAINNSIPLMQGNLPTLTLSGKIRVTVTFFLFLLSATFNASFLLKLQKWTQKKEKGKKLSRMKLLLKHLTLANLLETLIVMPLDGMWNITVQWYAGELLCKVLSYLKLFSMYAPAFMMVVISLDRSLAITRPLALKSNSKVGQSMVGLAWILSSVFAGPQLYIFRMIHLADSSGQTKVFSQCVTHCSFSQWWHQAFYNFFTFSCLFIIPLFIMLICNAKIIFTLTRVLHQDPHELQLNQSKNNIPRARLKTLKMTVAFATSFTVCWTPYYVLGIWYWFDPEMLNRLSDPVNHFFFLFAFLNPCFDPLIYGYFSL
Outline: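 Intracellular calcium rise is the read-out: engineered human GnRHR HEK293 cells, dye-loaded, are exposed to DMSO-dissolved compounds and fluorescence at Ex/Em 480/540 is tracked for 3 min.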

[4] = target: KiSS-1 receptor (Homo sapiens) (UniProt Q969F8); test: Human kisspeptin (KISS1R) small molecule agonists, calcium flux assay in KISS1R-HEK293 cells (AID 1920064; active = well fitted curve in the direction sought with a large enough effect in the repeat runs; an effect the other way counts as inactive or inconclusive)
KiSS-1 receptor (Homo sapiens), sequence (Q969F8 whole entry, looked up): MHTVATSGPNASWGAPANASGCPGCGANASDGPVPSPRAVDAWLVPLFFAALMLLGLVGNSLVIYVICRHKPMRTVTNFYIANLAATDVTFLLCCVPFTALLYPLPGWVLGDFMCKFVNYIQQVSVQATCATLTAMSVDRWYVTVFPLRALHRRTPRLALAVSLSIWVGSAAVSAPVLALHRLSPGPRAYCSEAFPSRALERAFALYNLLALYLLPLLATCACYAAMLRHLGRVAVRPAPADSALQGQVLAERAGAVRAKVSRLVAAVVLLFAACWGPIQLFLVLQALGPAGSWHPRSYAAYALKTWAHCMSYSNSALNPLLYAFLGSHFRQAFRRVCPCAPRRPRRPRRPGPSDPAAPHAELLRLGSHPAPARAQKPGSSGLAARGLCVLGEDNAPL
Outline: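 Concentration-response testing used 15 concentrations in triplicate on human KISS1R-expressing HEK293 cells. Calcium-dependent fluorescence (Ex/Em 480/540) was followed kinetically for 3 min after compound transfer.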

[5] = G protein-coupled receptor (GPCR) small molecule agonists, calcium flux assay: HEK293 wild type cell line counter screen (AID 1920065)
Outline: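 Fluorescence intensity signals activation. After overnight (18 h) culture and a 1 h calcium dye load at 37 C, compounds are added by pin tool and the plate read at 480/540 nm for 3 min in 1 s steps.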

[6] = p53 small molecule agonists, cell-based qHTS assay with human liver microsomes (AID 1963577);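 also: p53 response element beta-lactamase reporter cells with liver microsomes plus NADPH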
Outline: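 Reporter activation was measured by LiveBLAzer fluorescence intensity in p53RE-bla cells, which had been exposed to compounds for 16 h at 37 C alongside 0.5 mg/mL human liver microsomes and 0.5 mg/mL NADPH (final concentrations).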

[7] = p53 small molecule agonists, cell-based qHTS assay with rat liver microsomes (AID 1963578)
Outline: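 Compound in DMSO added to p53RE-bla cells 5 h post-plating; rat microsomes/NADPH 0.5 mg/mL final; 16 h, 37 C; LiveBLAzer 2 h RT.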

[8] = p53 small molecule agonists, cell-based qHTS assay with human liver microsomes: qHTS cell viability counter screen (AID 1963579); also: nearly all actives have a fitted effect of over 45% in size
Outline: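 HLM-supplemented (0.5 mg/mL final) and NADPH-supplemented (0.5 mg/mL final) p53RE-bla cultures, 4,000 cells per well, were dosed with compounds in DMSO for 16 h at 37 C; luminescent ATP detection (CellTiter-Glo, 30 min, room temperature) quantified surviving cells.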

[9] = p53 small molecule agonists, cell-based qHTS assay: qHTS cell viability counter screen (AID 1963581); also: nearly all actives have a fitted effect of over 45% in size
Outline: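 Luminescence from CellTiter-Glo, reflecting ATP content, serves as the cytotoxicity measure; it is taken after the 2 h reporter substrate step in HCT-116 p53RE-bla cells dosed for 16 h at 37 C.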

[10] = p53 small molecule agonists, cell-based qHTS assay (AID 1963582; active = well fitted activation curve with a large enough effect in the signal ratio in the repeat runs, not every such curve was filed as active; the % refers to the signal ratio)
Outline: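 After plating, p53RE-bla cells sat 5 h in the incubator; compounds or DMSO vehicle were pinned in; a 16 h incubation at 37 C followed; FRET substrate was added and, 2 h later at RT, fluorescence was measured.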

[11] = target: 5-hydroxytryptamine receptor 2A (Homo sapiens) (UniProt P28223); test: 5-hydroxytryptamine receptor 2A (HTR2A) small molecule antagonists, cell-based qHTS assay (AID 1963586); also: nearly all actives have a fitted effect of over 45% in size
5-hydroxytryptamine receptor 2A (Homo sapiens), sequence (P28223 whole entry, looked up): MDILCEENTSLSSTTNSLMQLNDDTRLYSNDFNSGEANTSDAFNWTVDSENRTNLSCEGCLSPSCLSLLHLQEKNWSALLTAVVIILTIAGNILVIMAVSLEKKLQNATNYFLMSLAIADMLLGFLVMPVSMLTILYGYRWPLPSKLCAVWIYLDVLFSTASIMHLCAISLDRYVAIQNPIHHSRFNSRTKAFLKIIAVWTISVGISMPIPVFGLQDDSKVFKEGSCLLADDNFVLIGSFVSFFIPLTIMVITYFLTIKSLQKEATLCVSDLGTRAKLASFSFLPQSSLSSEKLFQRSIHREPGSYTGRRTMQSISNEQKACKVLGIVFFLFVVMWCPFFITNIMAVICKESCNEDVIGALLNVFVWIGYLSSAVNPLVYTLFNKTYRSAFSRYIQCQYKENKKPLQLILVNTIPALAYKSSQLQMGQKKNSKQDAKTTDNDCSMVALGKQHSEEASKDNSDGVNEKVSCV
Outline: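 CHO cells stably expressing human HTR2A were plated for 18 h at 37 C, then loaded with calcium dye for 1 h. Compounds were preincubated 5 min at room temperature before DOI (4 nM solution) was added. Kinetic fluorescence was read for 3 min.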

[12] = target: 5-hydroxytryptamine receptor 2A (Homo sapiens) (UniProt P28223); test: 5-hydroxytryptamine receptor 2A (HTR2A) small molecule agonists, cell-based qHTS assay (AID 1963587); also: nearly all actives have a fitted effect of over 30% in size
Outline: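 HTR2A-CHO cells, plated 18 h at 37 C/5% CO2, dye-loaded 1 h at 37 C; compounds in DMSO added by pin tool (agonist mode). Intracellular calcium flux read as kinetic fluorescence on FDSS over 2 min at 1 s intervals.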

[13] = target: Muscarinic acetylcholine receptor M1 (Homo sapiens) (UniProt P11229); test: Cholinergic receptor muscarinic 1 (CHRM1) small molecule antagonists, cell-based qHTS assay (AID 1963588); also: nearly all actives have a fitted effect of over 40% in size
Muscarinic acetylcholine receptor M1 (Homo sapiens), sequence (P11229 whole entry, looked up): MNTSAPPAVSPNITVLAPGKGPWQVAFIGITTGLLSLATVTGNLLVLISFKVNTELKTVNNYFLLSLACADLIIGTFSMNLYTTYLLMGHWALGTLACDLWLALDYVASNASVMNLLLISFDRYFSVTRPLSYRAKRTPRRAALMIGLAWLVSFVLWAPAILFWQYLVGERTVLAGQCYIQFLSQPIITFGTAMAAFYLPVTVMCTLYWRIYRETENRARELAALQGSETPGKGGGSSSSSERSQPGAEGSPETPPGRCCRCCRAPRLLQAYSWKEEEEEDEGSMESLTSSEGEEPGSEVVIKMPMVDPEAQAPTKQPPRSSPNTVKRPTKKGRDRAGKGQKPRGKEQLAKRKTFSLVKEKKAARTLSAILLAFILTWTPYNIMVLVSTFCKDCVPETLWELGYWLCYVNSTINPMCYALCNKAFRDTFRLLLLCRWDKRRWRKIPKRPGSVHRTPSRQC
Outline: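 Compounds were tested at 15 concentrations in three independent runs. Dye-loaded CHRM1-CHO cells were exposed 5 min at room temperature before stimulation by acetylcholine added at 50nM. Intracellular calcium was read kinetically on FDSS for 3 min.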

[14] = target: Muscarinic acetylcholine receptor M1 (Homo sapiens) (UniProt P11229); test: Cholinergic receptor muscarinic 1 (CHRM1) small molecule agonists, cell-based qHTS assay (AID 1963589); also: nearly all actives have a fitted effect of over 35% in size
Outline: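 Fluorescent calcium dye reports M1 activation in stably transfected CHO cells. Compounds, 15 concentrations, added after 1 h dye loading at 37 C; kinetic reading at 1 sec intervals.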

[15] = cAMP Responsive Elements (CRE) small molecule agonists, cell-based qHTS assay (AID 1963590)
Outline: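 Compound exposure lasted 3 h at 37 C/5% CO2 in CRE-bla HEK 293T cells grown in assay medium with 10% dialyzed FBS and 25 mM HEPES. Reporter signal came from LiveBLAzer B/G FRET substrate, 2 h, room temperature.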

[16] = cAMP Responsive Elements (CRE) small molecule antagonists, cell-based qHTS assay (AID 1963591; active = well fitted inhibition curve with a large enough effect in the signal ratio in the repeat runs, not every such curve was filed as active; the % refers to the signal ratio)
Outline: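 Stimulation used NKH477 at a final 0.25 uM for 3 h in compound-treated CRE-bla HEK293T cells, seeded 18 h beforehand. Reporter activity was measured with LiveBLAzer B/G FRET substrate after 2 h at room temperature.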

[17] = target: Beta-2 adrenergic receptor (Homo sapiens) (UniProt P07550); test: Adrenergic beta2 receptor (ADRB2) small molecule antagonists, cell-based qHTS assay (AID 1963592); also: nearly all actives have a fitted effect of over 50% in size; also: potency is read from the fitted curve at half-maximal effect; as to activity change, negative = inhibition: series mostly up to about 92 µM
Beta-2 adrenergic receptor (Homo sapiens), sequence (P07550 whole entry, looked up): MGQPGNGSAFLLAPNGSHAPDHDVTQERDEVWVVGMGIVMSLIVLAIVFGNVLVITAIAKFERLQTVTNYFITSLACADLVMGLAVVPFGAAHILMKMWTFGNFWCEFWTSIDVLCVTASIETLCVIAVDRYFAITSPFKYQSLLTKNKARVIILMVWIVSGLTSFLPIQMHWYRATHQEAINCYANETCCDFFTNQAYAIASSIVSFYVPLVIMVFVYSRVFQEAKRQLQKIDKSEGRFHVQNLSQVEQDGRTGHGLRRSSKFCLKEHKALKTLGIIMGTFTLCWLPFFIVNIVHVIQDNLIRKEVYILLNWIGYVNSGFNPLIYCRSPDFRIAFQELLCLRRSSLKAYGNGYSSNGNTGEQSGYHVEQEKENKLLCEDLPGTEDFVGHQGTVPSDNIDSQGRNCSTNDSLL
Outline: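 Assay format: CHO-ADRB2 cells, 18-20hr seeding at 37C/5% CO2, then compound plus 1nM isoproterenol agonist mix for 0.5hr RT. Homogeneous time-resolved fluorescence cAMP detection after 1hr, expressed as 665/615 nm ratio.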

[18] = target: D(2) dopamine receptor (Homo sapiens) (UniProt P14416); test: Dopamine D2 receptor (DRD2) small molecule agonists, cell-based qHTS assay (AID 1963594); also: nearly all actives have a fitted effect of over 35% in size
D(2) dopamine receptor (Homo sapiens), sequence (P14416 whole entry, looked up): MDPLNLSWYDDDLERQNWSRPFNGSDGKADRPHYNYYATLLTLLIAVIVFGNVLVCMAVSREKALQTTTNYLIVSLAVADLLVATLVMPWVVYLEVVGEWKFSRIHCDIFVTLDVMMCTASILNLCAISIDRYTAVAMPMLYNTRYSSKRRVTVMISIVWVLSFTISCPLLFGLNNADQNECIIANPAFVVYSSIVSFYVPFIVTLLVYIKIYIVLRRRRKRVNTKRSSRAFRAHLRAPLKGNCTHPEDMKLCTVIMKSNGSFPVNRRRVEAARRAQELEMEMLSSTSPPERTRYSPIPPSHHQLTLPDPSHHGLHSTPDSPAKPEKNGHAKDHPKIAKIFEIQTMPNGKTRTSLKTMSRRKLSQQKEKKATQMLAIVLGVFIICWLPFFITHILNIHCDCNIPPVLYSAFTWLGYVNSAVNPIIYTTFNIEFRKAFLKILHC
Outline: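 HEK293 cells stably expressing DRD2 were cultured 24 h at 37 C, then given Ro20-1724 (0.1 mM final) and compounds for 10 min at room temperature. NKH477 (200nM) was then added for 30 min. cAMP was read by HTRF.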

[19] = target: D(2) dopamine receptor (Homo sapiens) (UniProt P14416); test: Dopamine D2 receptor (DRD2) small molecule antagonists, cell-based qHTS assay (AID 1963595; active = well fitted inhibition curve with a large enough effect in the signal ratio in the repeat runs, with a control signal flat; the % refers to the signal ratio; also: potency is read from the fitted curve at half-maximal effect)
Outline: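 Human DRD2 antagonist qHTS measuring cAMP by HTRF. The cells are exposed to compound for 10 min, then to NKH477 (200 nM) and quinpirole (12 nM) for 30 min at RT, with Ro20-1724 (0.1 mM) present throughout.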

[20] = p53 small molecule agonists, cell-based qHTS assay with rat liver microsomes: qHTS cell viability counter screen (AID 1963580); also: nearly all actives have a fitted effect of over 45% in size
Outline: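 Luminescent ATP readout (CellTiter-Glo, 30 min at room temperature) reports viability of p53RE-bla HCT-116 cells after 16 h at 37 C with test compounds under metabolic activation by rat liver microsomes and NADPH at 0.5 mg/mL final each.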
% is scaled to controls: 0 for no effect and ±100 for the full control effect.

O=S(=O)(O)c1ccc2c(N=Nc3ccc(S(=O)(=O)O)c4ccccc34)c(O)c(S(=O)(=O)O)cc2c1
inactive: activity change, negative = cytotoxicity [1] -5.59% [at 8.39 µM] | activity, positive = activation [2] -0.366% [at 8.39 µM] | activity change [3] 18.3% [at 5.22 µM, stronger effect = higher value] | activation [4] 0.398% [at 6.97 µM] | activation [5] 6.05% [at 5.23 µM] | activation [6] -6.7% [at 5.99 µM] | activation [7] -0.431% [at 5.99 µM] | activity change, negative = cytotoxicity [8] -6.02% [at 5.99 µM] | activity change, negative = cytotoxicity [9] -2.08% [at 5.99 µM] | activation [10] -3.84% [at 5.99 µM] | activity, negative = inhibition [11] 0.404% [at 5.62 µM] | activation [12] 12.5% [at 7.02 µM] | activity, negative = inhibition [13] -10.6% [at 5.58 µM] | activation [14] 2.33% [at 6.97 µM] | activation [15] -1.25% [at 8.39 µM] | activity change, negative = inhibition [16] -1.96% [at 8.39 µM] | activity change, negative = inhibition [17] -2.48% [at 8.39 µM] | activation [18] -0.0629% [at 8.39 µM] | activity change, negative = inhibition [19] 0.317% [at 8.38 µM]

CN(C)CCC=C1c2ccccc2CCc2ccccc21
inactive: Potency [1] | Potency [2] | Potency [3] | Potency [4] | Potency [5] | Potency [6] | Potency [7] | Potency [8] | Potency [20] | Potency [15] | Potency [16] | Potency [18]
active: Potency [17] 24.3 µM | Potency [19] 27.3 µM

O=C1CC2CC1C1CCCC21 (centres undefined)
inactive: Potency [1] | Potency [2] | Potency [3] | Potency [4] | Potency [5] | Potency [6] | Potency [7] | Potency [8] | Potency [9] | Potency [10] | Potency [11] | Potency [12] | Potency [13] | Potency [14] | Potency [15] | Potency [16] | Potency [17] | Potency [18] | Potency [19]

Nc1cc(S(=O)(=O)O)ccc1S(=O)(=O)O
inactive: Potency [1] | Potency [2] | Potency [3] | Potency [4] | Potency [5] | Potency [6] | Potency [7] | Potency [8] | Potency [9] | Potency [10] | Potency [12] | Potency [13] | Potency [15] | Potency [16] | Potency [17] | Potency [18] | Potency [19]
